Experimental data taken from PubChem BioAssay AID2501 (Southern Research Specialized Biocontainment Screening …, 2010).
In all, about 2,200 compounds went through this assay and about 1,200 (55%) were called active. The limit is not given here; nearly all actives have IC50 up to about 92 µM. So high a share suggests a set chosen from earlier hits. The list shows a part of the results.

Experiment: counter assay for TAg ATPase ADP read-out – biochemical, ADP-Hunter, fluorescence, counter-screen (AID 2501);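 also: purified T antigen ATPase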
Settings: series mostly up to 100 µM
With `O=c1oc2c3c4c(cc2s1)CCCN4CCC3` the IC50 was “inactive”. For `Cc1ccc(-n2ncc3c(N4CCN(c5ccc(F)cc5)CC4)ncnc32)c(C)c1`, the IC50 was “inactive”. With `COc1ccccc1N1CCN(/N=C/c2ccc(O)c(O)c2)CC1` the IC50 was 5.45 µM (active). With `CN(C)C(=S)Nc1ccc(N2CCOCC2)cc1` the IC50 was 2.52 µM (active). In the case of `COc1ccc(Cl)cc1NC(=S)N1CCC(c2ccc(C)cc2)C1` (stereo not given), the IC50 is reported as “inactive”. With `COc1ccc(C2CC(=O)N3CN(c4ccccc4F)CSC3=C2C#N)cc1OC` (stereo not given) the IC50 was “inactive”. For `Cc1cccc(NC(=O)c2cc(Cl)nc3ccccc23)c1`, the IC50 was “inactive”. With `O=C(CC(=O)N/N=C/c1ccc(O)cc1)N/N=C/c1ccc(O)cc1` the IC50 was 1.98 µM (active). With `COCCCn1c(=O)c2ccccc2n2c(=S)[nH]nc12` the IC50 was 8.77 µM (active). In the case of `O=c1c(-c2ccc([N+](=O)[O-])cc2)coc2c(O)c(O)ccc12`, the IC50 is reported as 11.1 µM (active). With `Cc1ccc(C)n1-c1cccc(C(=O)O)c1` the IC50 was “inactive”. With `Nc1nc2ccc(N3CCOCC3)cc2s1` the IC50 was 3.09 µM (active). With `CCOC(=O)/C=C/C(=O)OCC(=O)NCc1ccccc1` the IC50 was “inactive”. With `COc1cc(/C=N/NC(=O)c2cc(C3CC3)[nH]n2)ccc1O` the IC50 was 3.26 µM (active). In the case of `N#Cc1c(NC(=O)CCC(=O)O)sc2c1CCCC2`, the IC50 is reported as “inactive”. With `Cc1ccc(S(=O)(=O)N2[C@@H](c3ccc(Cl)cc3)C(C(=O)O)=CC[C@H]2c2ccc(C(C)C)cc2)cc1` the IC50 was “inactive”. In the case of `Cc1cc(/C=C(\C#N)C(=O)NC2CCCCCC2)c(C)n1C`, the IC50 is reported as “inactive”. With `COc1ccc(C(=O)Nc2ccc3c(c2)CCCN3C(=O)c2cccs2)c(OC)c1` the IC50 was “inactive”. In the case of `CCCCOC1(c2ccccc2)NC(=S)NN=C1c1ccccc1` (stereo not given), the IC50 is reported as 4.2 µM (active). For `N#CC1=C(N)C2=C(N3CCCCC3)CCCC2C1(C#N)C#N` (stereo not given), the IC50 was 8.2 µM (active). With `CC1=NN(c2nc(-c3ccc(C#N)cc3)cs2)C(=O)C1` the IC50 was “inactive”. In the case of `CN(C)c1ccc(Nc2nc(N)c([N+](=O)[O-])c(N3CCOCC3)n2)cc1`, the IC50 is reported as 4.28 µM (active). With `C#CCOCCOCCOCCNc1nc(N2CCN(C(=O)CCCCCCCCCCNC(=O)[C@H]([C@@H](C)CC)n3cc(CCCCN=C(N)N)nn3)CC2)nc(N2CCN(C(=O)CCCCCCCCCCNC(=O)[C@H](CCCCN)n3cc(C[C@@H](C)CC)nn3)CC2)n1` the IC50 was “inactive”. In the case of `COc1cc(/C=C(\C#N)C(=O)N2CCc3ccccc32)ccc1O`, the IC50 is reported as 2.3 µM (active). For `CCS(=O)(=O)N1CCC(C(=O)NCCN2CCOCC2)CC1`, the IC50 was “inactive”. For `CCOC(=O)c1ccc(CSc2nnc(-c3ccncc3)n2N)cc1`, the IC50 was “inactive”. For `COc1cc(OC)c(C2CC(=O)N3CN(c4ccccc4C)CSC3=C2C#N)cc1OC` (stereo not given), the IC50 was “inactive”. With `O=C1NC(=Nc2ccc(O)cc2)S/C1=C\C=C\c1ccco1` the IC50 was 3.48 µM (active). With `O=Nc1ccc(NOC(=O)c2ccccc2Br)cc1` the IC50 was 22.1 µM (active). For `Nc1ccc(O)c(C(=O)O)c1`, the IC50 was 8.29 µM (active). In the case of `COc1ccc(OC)c(C2CC(=O)N3CN(c4cccc(Cl)c4C)CSC3=C2C#N)c1` (stereo not given), the IC50 is reported as “inactive”. In the case of `Cc1ccccc1Nc1c(-c2ccccn2)nc2ccccn12`, the IC50 is reported as 10.9 µM (active). In the case of `Cc1ccc(C2=NOC(=O)/C2=C\c2ccc(C)o2)cc1`, the IC50 is reported as “inactive”. In the case of `Cc1cccc(/C(N)=N/OC(=O)N2c3ccccc3Sc3ccccc32)c1`, the IC50 is reported as 79.6 µM (active). With `COc1cc(/C=N/NC(=S)Nc2cccc(C(=O)O)c2)ccc1O` the IC50 was 2.66 µM (active). For `Cc1ccc(C)c(S(=O)(=O)Nc2ccc(O)cc2)c1`, the IC50 was 6.11 µM (active). In the case of `COc1ccc(-c2cc(=Nc3c(C)n(C)n(-c4ccccc4)c3=O)c3ccccc3o2)cc1`, the IC50 is reported as “inactive”. With `CN1C=CC=C/C1=C(\C#N)c1nc2ccccc2[nH]1` the IC50 was 4.36 µM (active). In the case of `O=C(CSc1nnc(CNC(=O)c2ccco2)o1)Nc1ccccc1C(F)(F)F`, the IC50 is reported as “inactive”. In the case of `O=C(O)CC(C(=O)O)n1nc(-c2ccccc2)cc1-c1ccccc1` (stereo not given), the IC50 is reported as “inactive”. With `Cc1ccc(NC(=S)NCC2CCN(C(C)c3ccccc3)C2)cc1C` (stereo not given) the IC50 was “inactive”. With `Nc1cc(CN2C(=O)c3ccccc3C2=O)cc(Cl)c1O` the IC50 was 4.47 µM (active). For `COc1ccc(/C=N/Nc2nc(N3CCCC3)nc(N3CCCC3)n2)cc1O`, the IC50 was 3.91 µM (active). In the case of `O=c1c2ccccc2sn1-c1cc(S(=O)(=O)N2CCOCC2)ccc1N1CCCC1`, the IC50 is reported as 12.5 µM (active). With `Cc1cc(-c2n[nH]c(=S)n2/N=C/c2cccs2)n[nH]1` the IC50 was 52.3 µM (active). For `O=C1C(=Cc2ccc(Br)o2)C(=O)c2ccccc21`, the IC50 was “inactive”. For `COc1cc(/C=N/NC(=O)c2ccc3nc[nH]c3c2)ccc1O`, the IC50 was 5.28 µM (active). In the case of `CC(=O)Oc1cc(O)c2c(=O)c(OC(C)=O)c(-c3ccc(OC(C)=O)c(OC(C)=O)c3)oc2c1`, the IC50 is reported as 16.6 µM (active). With `Cn1c(SCC(=O)c2cc(Cl)c(Cl)s2)nnc1-c1ccco1` the IC50 was “inactive”. In the case of `O=C(O)c1ccc(-n2nc(-c3ccccc3)c3ccccc3c2=O)cc1`, the IC50 is reported as “inactive”. In the case of `CN1CCN(c2nc(Nc3ccc(O)cc3)nc3ccccc23)CC1`, the IC50 is reported as 6.32 µM (active). With `COc1cc(OC)c(C2CC(=O)N3CN(C)CSC3=C2C#N)cc1OC` (stereo not given) the IC50 was 83.4 µM (active). For `O=C(OCCCN1CCOCC1)c1ccc(O)c(O)c1`, the IC50 was 9.99 µM (active). In the case of `CC(C)c1ccc(S(=O)(=O)N2CCN(CC(=O)c3ccc(O)c(O)c3)CC2)cc1`, the IC50 is reported as 5.79 µM (active). In the case of `COc1ccc(NCC(O)Cn2cnc3c2c(=O)n(C)c(=O)n3C)cc1` (stereo not given), the IC50 is reported as 6.13 µM (active). In the case of `O=C1CC(=O)N(Cc2ccco2)C(=S)N1`, the IC50 is reported as “inactive”. In the case of `CC(/C=C1\SC(=S)N(CCCC(=O)Nc2ccc(C(=O)O)c(O)c2)C1=O)=C\c1ccccc1`, the IC50 is reported as “inactive”. In the case of `COc1cc(/C=N/Nc2nc(N3CCCC3)nc(N3CCCC3)n2)ccc1O`, the IC50 is reported as 6.61 µM (active). In the case of `FC(F)(F)c1ccc(Cl)c(-n2c(-c3cc(-c4ccco4)[nH]n3)n[nH]c2=S)c1`, the IC50 is reported as “inactive”. With `CCOC(=O)N1CCN(c2ccc(O)cc2)CC1` the IC50 was 4.16 µM (active). In the case of `COc1cc(/C=N/NC(=O)CC#N)cc(Br)c1O`, the IC50 is reported as 6.13 µM (active). In the case of `Oc1ccc(/C=N/Nc2cc(N3CCCC3)nc(N3CCCC3)n2)cc1O`, the IC50 is reported as 31.9 µM (active). With `COc1cc2c(cc1NC(=S)Nc1ccccc1C)oc1ccccc12` the IC50 was 23.6 µM (active). In the case of `COC1=C/C(=C/c2c(N)n3nc(CC(=O)N4CCCCC4)sc3nc2=O)C=CC1=O`, the IC50 is reported as 7.89 µM (active). In the case of `CNC(=S)Nc1ccc(Nc2ccccc2)cc1`, the IC50 is reported as 4.39 µM (active). With `C=CCn1c(-c2ccc3ncccc3c2)n[nH]c1=S` the IC50 was “inactive”. With `S=c1[nH]nc(COc2ccccc2)n1/N=C/C=C/c1ccco1` the IC50 was “inactive”. With `Nc1ccc(Nc2ccccc2)c(S(=O)(=O)O)c1` the IC50 was 4.02 µM (active). For `COc1cc(/C=N/NC(=O)c2ccncc2)ccc1O`, the IC50 was 3.56 µM (active). For `O=C(/C=C/c1ccc2ccccc2n1)N1CCN(S(=O)(=O)c2ccccc2F)CC1`, the IC50 was “inactive”.
